From PubChem BioAssay
JMJD2A Tudor inh – qHTS Assay for Inhibitors of JMJD2A-Tudor Domain; Potency, µM (top dose mostly 114 µM), without a hit: at the top dose activity change, negative = inhibition, most hits filed as inhibitors; 4.4% of 390,000 active; AlphaScreen JMJD2A-Tudor / H3K4me3 peptide binding; further: on the % scale 0 is the no-effect control and ±100 the full control effect; nearly all actives have a fitted effect of over 50% in size
BAZ2B block – qHTS Assay for Inhibitors of BAZ2B | Potency, µM (titrated, usually from 114 µM), without a hit: at the top dose activity change, negative = inhibition, most hits filed as inhibitors | AID 504333, 2011 | 4.4% of 360,000 active | AlphaScreen BAZ2B-H3K14Ac peptide displacement | Bromodomain adjacent to zinc finger domain protein 2B (Homo sapiens), Q9UIF8; further: on the % scale 0 is the no-effect control and ±100 the full control effect; nearly all actives have a fitted effect of over 60% in size
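AlphaScreen displacement: compounds (up to 110uM) incubated 30 min at room temperature with a preformed 50 nM BAZ2B/50 nM biotinylated H3K14Ac peptide complex in PBS pH 7.4 with Tween-20. Donor and acceptor beads at 10 ug/mL final added, 20 min light-protected before reading.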
G9a block – qHTS Assay for Inhibitors of Histone Lysine Methyltransferase G9a; Histone-lysine N-methyltransferase EHMT2 (Homo sapiens), Q96KQ7; G9a H3K9 monomethylation, AlphaScreen, 2 h; Potency, µM (titrated, usually from 102 µM), without a hit: at the highest dose activity, negative = inhibition, hits mostly inhibitors; 8.8% of 350,000 active; further: on the % scale 0 is the no-effect control and ±100 the full control effect; nearly all actives have a fitted effect of over 75% in size
Target sequence (Q96KQ7 913-1193 limits assumed): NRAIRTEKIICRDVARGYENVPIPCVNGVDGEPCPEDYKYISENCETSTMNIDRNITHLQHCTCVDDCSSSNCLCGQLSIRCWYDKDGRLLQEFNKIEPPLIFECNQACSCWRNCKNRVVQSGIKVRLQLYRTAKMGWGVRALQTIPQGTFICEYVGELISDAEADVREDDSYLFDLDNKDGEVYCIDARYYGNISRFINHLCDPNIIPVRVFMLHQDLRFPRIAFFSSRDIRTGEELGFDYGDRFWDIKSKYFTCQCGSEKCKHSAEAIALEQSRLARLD
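AlphaScreen detection with an anti-monomethyl H3K9 antibody quantified product after a 2 h room-temperature reaction containing 500 nM biotinylated H3K9 peptide, 20 µM SAM and 20 nM enzyme, which had been preincubated 15 min with compound.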
Sfp inh – qHTS Assay for Inhibitors of Bacillus subtilis Sfp phosphopantetheinyl transferase (PPTase) | Biochemical Sfp PPTase activity, qHTS | AID 1490, 2009 | 4'-phosphopantetheinyl transferase ffp (Bacillus subtilis), Q9F4F7 | Potency, µM, inactives show largest response in the series, negative = inhibition, usual class: inhibitors | 3.5% of 310,000 active;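 further: the enzyme is Sfp with the accession as filed and its product quenches rhodamine fluorescence; 0% = enzyme reaction without inhibitor and -100% = no enzyme wells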
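With Hepes-Na pH 7.6 buffer containing 10 mM MgCl2, Sfp (15 nM) modified BHQ-2-YbbR (12.5 uM) using rhodamine-CoA (5 uM). Two reads 30 minutes apart at 525/598 nm yielded each well's rate.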
HP1b chromo inh – HTS for Inhibitors of HP1-beta Chromodomain Interactions with Methylated Histone Tails; Potency, µM (top dose mostly 114 µM), without a hit: at the highest dose activity change, negative = inhibition, usual class: inhibitors; Chromobox protein homolog 1 (Homo sapiens), P83916; 0.56% of 390,000 active; AlphaScreen HP1-beta / biotin-H3K9me3 peptide binding; further: nearly all actives have a fitted effect of over 70% in size
Target sequence (P83916 whole entry, looked up): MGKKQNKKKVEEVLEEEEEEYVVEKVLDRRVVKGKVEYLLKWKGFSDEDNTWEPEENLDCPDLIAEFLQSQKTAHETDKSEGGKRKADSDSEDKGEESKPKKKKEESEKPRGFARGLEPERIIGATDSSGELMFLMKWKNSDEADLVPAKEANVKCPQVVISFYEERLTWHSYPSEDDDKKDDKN
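Compound inhibition of the preformed complex between 50 nM HP1-beta and 50 nM biotinylated H3K9me3 peptide was read by AlphaScreen. Buffer was PBS pH 7.4 with 0.01% Tween-20. Incubations ran 30 min at room temperature, with 10 ug/mL donor/acceptor beads.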
Active calls of the source: *; [ ] = another dose, or the depositor's remark. Shown are actives, neighbours in structure and some others; about 12% of the full set was active somewhere. The call rests on the fitted dose curve; in most records, active means well fitted curve in the direction sought with a large enough effect; inconclusive means small, poorly fitted or top-dose-only effect, or another doubt; inactive means no such curve, though single readings can be large; an effect the other way counts as inactive or inconclusive. Potency means the concentration at half of the fitted maximal effect.

`CN(C)CCCNC(=S)NCC(c1ccc(Cl)cc1Cl)c1c[nH]c2ccccc12` (stereo not drawn) gave JMJD2A Tudor inh inconclusive, BAZ2B block inconclusive, G9a block inconclusive, Sfp inh 50.1µM* and HP1b chromo inh -17.3%[57 µM].
`O=C(OC(C(=O)NCc1ccco1)C(OC(=O)c1ccccc1)C(=O)NCc1ccco1)c1ccccc1` (stereo not drawn) gave JMJD2A Tudor inh -4.1%, BAZ2B block -5.9%, G9a block -21.1%, Sfp inh 0.4% and HP1b chromo inh 6.6%.
`O=[N+]([O-])c1cccc(NC(=S)NCCc2ccccc2)c1` gave JMJD2A Tudor inh inconclusive, BAZ2B block -11.7%, G9a block inconclusive, Sfp inh -10.9% and HP1b chromo inh -11.5%.
For Cc1ccc(S(=O)(=O)N(CC(=O)NCCSCc2ccco2)c2ccc(F)cc2)cc1 the results were BAZ2B block inconclusive and Sfp inh 56.2µM*.
Screening Cc1ccc(OCC2Cn3c(nc4c3c(=O)[nH]c(=O)n4C)O2)cc1 (stereo not drawn) returned JMJD2A Tudor inh 0.0%, BAZ2B block 12.6%, G9a block 0.1%, Sfp inh 7.6% and HP1b chromo inh 29.4%.
Screening Cc1cc2ncn(-c3ncccc3[N+](=O)[O-])c2cc1C returned JMJD2A Tudor inh inconclusive, BAZ2B block 89.1µM*, G9a block 11.2µM*, Sfp inh 39.8µM* and HP1b chromo inh -2.1%.
For CC/C(=N\Nc1ccc([N+](=O)[O-])cc1[N+](=O)[O-])c1ccc(O)cc1 the results were JMJD2A Tudor inh -29.9%, BAZ2B block 11.2µM*, G9a block -35.0%[12.7 µM], Sfp inh 5.1% and HP1b chromo inh -8.9%.
COC(=O)C1=C[C@@H](C(=O)OC)C2C3=C(C(=O)[C@]2(C)NC(=O)c2ccccc2)[C@H](C)n2c(=O)n(-c4ccccc4)c(=O)n2[C@@H]3C1 (stereo partly drawn) was read as JMJD2A Tudor inh -6.9%, Sfp inh -2.3% and HP1b chromo inh 15.2%.
Screening COc1ccc(C(=O)CN2C(=O)NC3(CCCCC3)C2=O)cc1OC returned JMJD2A Tudor inh -20.7%, BAZ2B block 1.3%, G9a block 9.0%, Sfp inh 12.6% and HP1b chromo inh 36.1%.
For O=C(Nc1nc2ccccc2s1)c1cnccn1 the results were JMJD2A Tudor inh -33.0%, BAZ2B block 6.8%, G9a block 3.55µM*, Sfp inh -25.3% and HP1b chromo inh 26.3%.
Screening O=S(=O)(c1cccc(-c2cn3cccnc3n2)c1)N1CCCCCC1 returned JMJD2A Tudor inh -8.7%, G9a block inconclusive, Sfp inh 0.4% and HP1b chromo inh 50.7%.
`COC(=O)c1cccc(NC(=O)CN2CCN(c3ccc(OC)cc3)CC2)c1` gave JMJD2A Tudor inh inconclusive, BAZ2B block -12.6%, G9a block inconclusive, Sfp inh 9.1% and HP1b chromo inh -1.2%.
CCC(C)NC(=O)CCSCCC(=O)NC(C)CC (stereo not drawn) was read as JMJD2A Tudor inh -9.0%, BAZ2B block 9.4%, G9a block 5.4%[59 µM], Sfp inh -0.9% and HP1b chromo inh 28.2%.
Screening CCOC(=O)c1cnc(SC2CC(=O)N(c3ccc(OC)c(OC)c3)C2=O)nc1N (stereo not drawn) returned JMJD2A Tudor inh -6.7%, BAZ2B block 12.6%, G9a block 20µM*, Sfp inh 5.9% and HP1b chromo inh 19.4%.
Screening CCN(CC)C(=O)CSC(=Nc1ccccc1F)NC#N returned JMJD2A Tudor inh -12.3%, BAZ2B block -32.3%, G9a block 0.4%[12.7 µM], Sfp inh -8.4% and HP1b chromo inh 38.8%.
NC(=O)C1CCN(C(=O)c2ccc(-c3ccccc3Cl)o2)CC1 was read as JMJD2A Tudor inh -16.0%, BAZ2B block 0.2%, G9a block -1.7%[59 µM] and HP1b chromo inh 22.4%.
For COc1cccc(NC(=O)CSc2nc3c([nH]c4ccccc43)c(=O)n2-c2ccccc2)c1 the results were JMJD2A Tudor inh -12.6%, BAZ2B block -3.0%, G9a block 3.9%[59 µM] and HP1b chromo inh 25.5%[57 µM].
`NC(CCCCCP(=O)(c1ccccc1)c1ccccc1)C(=O)O` (stereo not drawn) gave JMJD2A Tudor inh 10µM*, BAZ2B block -17.8%, G9a block inconclusive, Sfp inh -4.3% and HP1b chromo inh -1.0%.
Screening CCOC(=O)c1ccc(Nc2nc(N)c3cc(OC)c(OC)cc3n2)cc1 returned JMJD2A Tudor inh -9.4%, BAZ2B block -5.4%, G9a block -25.6%[59 µM], Sfp inh 79.4µM* and HP1b chromo inh 50.1%.
CC(C)[C@H]1CN=C2N(C[C@H](C)NC(=O)CCC3CCCCC3)[C@H](Cc3ccc(O)cc3)CN21 was read as JMJD2A Tudor inh 79.4µM*, BAZ2B block -5.2%, G9a block inconclusive, Sfp inh 50.1µM* and HP1b chromo inh -0.1%.
For CCOC(=O)CSc1nc2c(c(=O)[nH]c(=O)n2C)n1Cc1ccccc1 the results were JMJD2A Tudor inh -15.0%, BAZ2B block -2.9%, G9a block -13.2%, Sfp inh 11.6% and HP1b chromo inh 18.2%.
`CCn1c(-c2cccc(Cl)c2)n[nH]c1=S` gave JMJD2A Tudor inh 7.08µM*, BAZ2B block 6.7%, G9a block 6.31µM*, Sfp inh 1.2% and HP1b chromo inh -4.1%.
Cc1ccc(N=Nc2[nH]c3ccccc3c2O)cc1 was read as JMJD2A Tudor inh inconclusive, BAZ2B block 56.2µM*, G9a block 14.1µM*, Sfp inh -13.7% and HP1b chromo inh 32.4%.
S=C1NCCNC(=S)NCCOCCOCCOCCN1 was read as JMJD2A Tudor inh 1.4%, BAZ2B block 14.0%, G9a block 25.1µM*, Sfp inh 17.5% and HP1b chromo inh 39.9%.
For Cc1ccc(CN2CC(C(=O)Nc3cc(S(C)(=O)=O)ccc3Cl)CC2=O)cc1 (stereo not drawn) the results were JMJD2A Tudor inh -26.6%, BAZ2B block 50.1µM*, G9a block inconclusive, Sfp inh 8.0% and HP1b chromo inh 7.6%.
